Compound activity: PubChem, National Center for Advancing Translational Sciences (NCATS)
Hits are enriched below; roughly 0.91% of the tested compounds scored in any of these assays.
BLM helicase inh-1 – blocks DNA unwinding by human BLM helicase; P54132; recombinant BLM DNA unwinding, fluorescence dequenching; Potency, µM (highest dose often 56.1 µM), usual class: inhibitors; hit rate 0.2% among 350,000; AID 2528; also: nearly all actives have a fitted effect of over 35% in size
Target sequence (P54132 whole entry, looked up): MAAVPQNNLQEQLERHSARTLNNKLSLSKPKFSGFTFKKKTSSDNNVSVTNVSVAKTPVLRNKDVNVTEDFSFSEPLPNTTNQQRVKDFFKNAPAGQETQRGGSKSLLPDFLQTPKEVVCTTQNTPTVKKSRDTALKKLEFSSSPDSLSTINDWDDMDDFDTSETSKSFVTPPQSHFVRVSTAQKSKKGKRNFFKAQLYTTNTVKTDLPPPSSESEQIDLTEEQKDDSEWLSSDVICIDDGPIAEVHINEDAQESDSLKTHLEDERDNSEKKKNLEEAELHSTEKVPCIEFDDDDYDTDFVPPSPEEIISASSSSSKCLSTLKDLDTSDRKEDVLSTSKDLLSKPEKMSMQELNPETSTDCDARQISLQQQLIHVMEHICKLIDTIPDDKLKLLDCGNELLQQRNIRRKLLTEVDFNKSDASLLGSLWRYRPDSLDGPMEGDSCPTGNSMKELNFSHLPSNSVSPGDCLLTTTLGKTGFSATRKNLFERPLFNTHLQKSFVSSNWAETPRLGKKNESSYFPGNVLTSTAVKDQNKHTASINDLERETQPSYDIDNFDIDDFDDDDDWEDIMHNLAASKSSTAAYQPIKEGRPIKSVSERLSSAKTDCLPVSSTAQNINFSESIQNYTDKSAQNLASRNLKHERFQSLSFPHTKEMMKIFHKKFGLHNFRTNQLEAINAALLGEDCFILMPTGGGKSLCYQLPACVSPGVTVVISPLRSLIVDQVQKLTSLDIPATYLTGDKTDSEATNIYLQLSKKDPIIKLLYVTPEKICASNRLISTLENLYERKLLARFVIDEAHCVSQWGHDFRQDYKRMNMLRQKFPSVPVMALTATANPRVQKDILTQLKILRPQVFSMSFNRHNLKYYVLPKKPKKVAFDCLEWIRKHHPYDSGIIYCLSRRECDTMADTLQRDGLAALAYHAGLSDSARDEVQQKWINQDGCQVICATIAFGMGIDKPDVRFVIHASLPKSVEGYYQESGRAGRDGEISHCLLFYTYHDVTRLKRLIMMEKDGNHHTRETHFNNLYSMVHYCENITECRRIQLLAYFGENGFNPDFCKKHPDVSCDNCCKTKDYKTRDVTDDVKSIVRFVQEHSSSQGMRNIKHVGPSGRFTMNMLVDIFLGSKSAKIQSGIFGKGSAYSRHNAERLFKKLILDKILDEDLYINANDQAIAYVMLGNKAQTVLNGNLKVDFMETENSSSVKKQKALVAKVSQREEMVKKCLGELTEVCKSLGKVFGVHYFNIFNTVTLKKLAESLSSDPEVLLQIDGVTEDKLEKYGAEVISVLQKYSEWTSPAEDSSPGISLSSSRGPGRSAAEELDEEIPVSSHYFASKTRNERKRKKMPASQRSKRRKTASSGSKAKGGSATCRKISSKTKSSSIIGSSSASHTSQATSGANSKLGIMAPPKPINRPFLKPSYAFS
RECQ1 helicase – blocks DNA unwinding by human RECQ1 | Potency, µM (highest dose often 57.3 µM), hits mostly inhibitors | hit rate 0.54% among 240,000 | RECQ1 DNA unwinding, red fluorescence kinetic read | AID 2549 | P46063; also: nearly all actives have a fitted effect of over 30% in size
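50 nM RECQ1T1 preincubated 15 min with compound in Tris pH 8.0 buffer with MgCl2, DTT, Tween-20 and 2.5 ug/ml poly(dI-dC); started with 200 nM TAMRA/BHQ-2 forked duplex and 2 mM ATP. Unwinding read as fluorescence (525/598 nm), two reads 2 h apart.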
TRb-SRC2 inh – TRbeta-SRC2 interaction inhibition; P10828; TRbeta-SRC2 peptide binding, fluorescence polarization; receptor liganded with 1 µM T3; Potency, µM (titrated, usually from 106 µM), usual class: inhibitors; hit rate 0.065% among 280,000; also: nearly all actives have a fitted effect of over 50% in size
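Assay buffer: 20 mM Tris-HCl, 100 mM NaCl, 10% glycerol, 1 mM EDTA, 0.01% NP-40, 1 mM DTT, 1 uM T3, 5% DMSO; TRb LBD 0.6 uM, Texas Red SRC2 20 nM; FP after 5 hr.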
TR SRC2 fluor cs – alters Texas Red total fluorescence, flagging assay interference | TRb/SRC2 Texas Red total fluorescence interference | Potency, µM (highest dose often 106 µM) | hit rate 0.29% among 280,000 | AID 1479; active = well fitted curve in either direction with a large enough effect; inconclusive = small, poorly fitted or top-dose-only effect
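Human TRβ ligand-binding domain (0.6 uM) and Texas Red SRC2 peptide (20 nM) in Tris buffer with 1 uM T3 and 5% DMSO were incubated with pinned compound for 5 hr at ambient temperature. Total fluorescence was computed as S + 2P (555/632 nm).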
APE1 inh – APE1 (human) endonuclease inhibition; recombinant APE1, TAMRA/BHQ-2 abasic DNA cleavage fluorescence; Potency, µM (titrated, usually from 65.8 µM), hits mostly inhibitors; hit rate 0.35% among 350,000; AID 2517; also: nearly all actives have a fitted effect of over 55% in size
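Endonuclease cleavage of a quenched abasic-site DNA duplex (50 nM) by APE1 (0.75 nM) was tracked by TAMRA dequenching. Compounds were preincubated with enzyme 15 min at room temperature; data normalized to buffer-only and DMSO wells plus NSC13755 control.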
WRN helicase inh-1 – blocks human WRN helicase. Q14191. WRN helicase unwinding, fluorescent forked duplex, kinetic. Potency, µM (top dose mostly 114 µM), actives largely listed as inhibitors. hit rate 0.46% among 360,000; also: nearly all actives have a fitted effect of over 55% in size
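Screening of the MLSMR collection measured strand separation of a quenched forked DNA duplex (100 nM) by 20 nM WRN with 2 mM ATP, all final. Compounds were preincubated with enzyme 15 min at room temperature.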
WRN helicase inh-2 – confirmation of human WRN helicase inhibitors. shares compounds with WRN helicase inh-1. WRN helicase DNA unwinding, fluorescence kinetic. Potency, µM (series often up to 57.1 µM), usual class: inhibitors. hit rate 63% among 610. AID 720497; also: nearly all actives have a fitted effect of over 65% in size
TO displacement – binds DNA, flagged in WRN inhibitor counterscreen | AID 720499 | hit rate 10% among 610 | thiazole orange DNA binding displacement, fluorescence | shares compounds with WRN helicase inh-1 | Potency, µM (top dose mostly 57.1 µM), actives largely listed as inhibitors;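 also: drop in dye fluorescence marks compound binding to DNA; nearly all actives have a fitted effect of over 60% in size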
BLM helicase inh-2 – BLM helicase inhibition, WRN selectivity check; Recombinant BLM helicase DNA unwinding, red fluorescence; hit rate 60% among 610; shares compounds with WRN helicase inh-1; AID 720503; Potency, µM (highest dose often 57.1 µM), usual class: inhibitors; also: nearly all actives have a fitted effect of over 60% in size
Hits are given with their value. Unless noted, calls follow the shape of the dose curve; as a rule, active = well fitted curve in the direction sought with a large enough effect; inconclusive = small, poorly fitted or top-dose-only effect, or another doubt; inactive = no such curve, though single readings can be large; an effect the other way counts as inactive or inconclusive.

How did Oc1ccc(/C=N/N=C/c2ccc(O)c(O)c2)cc1O do in these assays?
BLM helicase inh-1: inconclusive; APE1 inh: inconclusive; WRN helicase inh-1: 0.75µM; WRN helicase inh-2: 0.61µM; TO displacement: inactive; BLM helicase inh-2: 1.1µM

What do the screens show for `CC(=O)Oc1cc(C(=O)OCC(=O)N2CCc3ccccc3C2)cc(OC(C)=O)c1OC(C)=O`?
APE1 inh: 5.3µM; WRN helicase inh-1: 18µM; WRN helicase inh-2: 27µM; TO displacement: inactive; BLM helicase inh-2: 22µM

What do the screens show for `S=C([S-])NCCNC(=S)[S-].[Mn+2]`?
TRb-SRC2 inh: inactive; TR SRC2 fluor cs: inactive

Results for O=C1c2cc(O)c(O)cc2OC(c2ccc(O)c(O)c2)C1O (stereo unspecified) ?
WRN helicase inh-1: inconclusive; WRN helicase inh-2: 14µM; TO displacement: inactive; BLM helicase inh-2: inconclusive

Results for CC(OC(=O)/C(C#N)=C/c1ccc(N(C)C)cc1)C(=O)N(C)Cc1ccccc1 (stereo unspecified) ?
BLM helicase inh-1: inactive; APE1 inh: inactive; WRN helicase inh-1: 45µM; WRN helicase inh-2: 24µM; TO displacement: inactive; BLM helicase inh-2: 22µM

How did COc1ccc(-c2[nH]n(-c3ccc([N+](=O)[O-])cc3)c(=O)c2C=NCc2ccc(F)cc2)cc1 do in these assays?
BLM helicase inh-1: inactive; RECQ1 helicase: inactive; TRb-SRC2 inh: inactive; TR SRC2 fluor cs: inactive; APE1 inh: inactive; WRN helicase inh-1: inactive

How did CCOc1ccc2ccccc2c1C1NC(=O)N(C)C(C)=C1C(=O)OCCOC (stereo unspecified) do in these assays?
BLM helicase inh-1: inactive; APE1 inh: inactive; WRN helicase inh-1: inactive

Results for O=C(O)c1cccc2cccc(-c3c4ccc(=O)c(O)c-4oc4c(O)c(O)ccc34)c12 ?
WRN helicase inh-1: 3.5µM; WRN helicase inh-2: 1.5µM; TO displacement: 4.3µM; BLM helicase inh-2: 0.38µM

Results for COc1cc2nccc(Oc3ccc(NC(=O)Nc4ccc(F)cc4F)c(F)c3)c2cc1OC ?
BLM helicase inh-1: inactive; RECQ1 helicase: inactive; TRb-SRC2 inh: inactive; TR SRC2 fluor cs: inactive; APE1 inh: inactive

What do the screens show for `COC1=C(OC)C(=O)C(Sc2ccc3ccccc3c2)=CC1=O`?
WRN helicase inh-1: 20µM; WRN helicase inh-2: inactive; TO displacement: inactive; BLM helicase inh-2: inactive

What do the screens show for `C=C(COC)C1=CCC(C(=O)OC)(C(=O)OC)[C@@H](C[N+](=O)[O-])c2ccccc21`?
BLM helicase inh-1: inactive; RECQ1 helicase: inactive; TRb-SRC2 inh: inactive; TR SRC2 fluor cs: inactive; APE1 inh: inactive

What do the screens show for `CCN(CC)S(=O)(=O)c1cccc(N=Nc2sc(N)nc2C)c1`?
BLM helicase inh-1: inactive; APE1 inh: inactive; WRN helicase inh-1: inactive

What do the screens show for `O=C(O)c1cccc(N2C(=O)c3cc([N+](=O)[O-])cc4cc([N+](=O)[O-])cc(c34)C2=O)c1`?
BLM helicase inh-1: inactive; APE1 inh: inactive; WRN helicase inh-1: 40µM; WRN helicase inh-2: 27µM; TO displacement: inactive; BLM helicase inh-2: inconclusive

How did Cc1ccc2nc(CCl)[n+]([O-])c(-c3ccccc3)c2c1 do in these assays?
BLM helicase inh-1: inactive; APE1 inh: inactive; WRN helicase inh-1: 79µM; WRN helicase inh-2: inactive; TO displacement: inactive; BLM helicase inh-2: inactive

What do the screens show for `O=C(O)c1cccc(N2C(=O)c3cccc4cccc(c34)C2=O)c1`?
BLM helicase inh-1: inactive; APE1 inh: inactive; WRN helicase inh-1: inactive

What do the screens show for `CC1=C([N+](=O)[O-])C(c2ccc3c(c2)OCO3)N(C)C(=O)N1C` (stereo unspecified)?
BLM helicase inh-1: inactive; APE1 inh: inactive; WRN helicase inh-1: inconclusive; WRN helicase inh-2: inactive; TO displacement: inactive; BLM helicase inh-2: inactive

How did Nc1nnc(-c2cccc3ccccc23)o1 do in these assays?
APE1 inh: inactive

How did Cc1cc(=O)oc2cc(Oc3ccc(C(N)=O)cc3[N+](=O)[O-])ccc12 do in these assays?
BLM helicase inh-1: inactive; RECQ1 helicase: inactive; TRb-SRC2 inh: inactive; TR SRC2 fluor cs: inactive; APE1 inh: inactive; WRN helicase inh-1: inconclusive; WRN helicase inh-2: inconclusive; TO displacement: inactive; BLM helicase inh-2: inactive

What do the screens show for `CC(=O)c1cccc(-c2ccnc3c2CC(C(=O)NCc2ccccc2)O3)c1` (stereo unspecified)?
WRN helicase inh-1: inactive

What do the screens show for `COc1cccc(/C=C2/CCC(CN(C)C)C2=O)c1` (stereo unspecified)?
WRN helicase inh-1: 13µM; WRN helicase inh-2: inactive; TO displacement: inactive; BLM helicase inh-2: inconclusive

Results for Cn1ccc2c(-c3ccc(C(N)=O)cc3)cc3c(c21)C1CCC3C1 (stereo unspecified) ?
WRN helicase inh-1: inactive

Results for CSC1=NSC2=NC(=O)/C(=C\c3cccs3)C(=N)N12 ?
BLM helicase inh-1: inactive; RECQ1 helicase: inactive; TRb-SRC2 inh: inactive; TR SRC2 fluor cs: inactive; APE1 inh: inactive; WRN helicase inh-1: inactive

Results for CCOC(=O)N(C)c1c(CC)nc2c(OCc3ccccc3C)cccn12 ?
WRN helicase inh-1: inactive

How did O=C(NCc1cccs1)c1ccc2c(=O)n3nc(Nc4ccccc4)sc3nc2c1 do in these assays?
BLM helicase inh-1: inactive; TRb-SRC2 inh: inactive; TR SRC2 fluor cs: inactive; WRN helicase inh-2: 19µM; TO displacement: inactive; BLM helicase inh-2: 3.4µM

What do the screens show for `COc1cccc(C2CN(c3ccc(F)cc3F)N=C2c2cccs2)c1OC` (stereo unspecified)?
BLM helicase inh-1: inactive; RECQ1 helicase: inactive; TRb-SRC2 inh: inactive; TR SRC2 fluor cs: inactive; APE1 inh: inactive; WRN helicase inh-1: inactive

How did O=C(NCc1ccco1)c1c(Cl)cccc1Cl do in these assays?
WRN helicase inh-1: inactive

What do the screens show for `Cc1ccc(S(=O)(=O)N2CCC(C(=O)NCCCN3CCCC3=O)CC2)cc1`?
APE1 inh: inactive; WRN helicase inh-1: inactive
